Drawing on PubChem BioAssay (Tox21), this text covers Potency for 20 molecules.

Molecules are shown by their SMILES. “And” between values parts separate entries of the source, which are not always exact repeats. Identical values can stand only once. A number with no mark means an inactive call. Records with an inconclusive call do not appear. The source made the active and inactive calls. Calls come from the whole dose curve; as a rule, active = well fitted curve in the direction sought with a large enough effect in the repeat runs; inconclusive = weak or mixed curves; inactive = no such curve, though single readings can be large; an effect the other way counts as inactive or inconclusive.

The nature of assay [1]: Caspase-3/7 induction in CHO-K1 cells by small molecules, qHTS cell viability counter screen (AID 1346979). Note: nearly all actives have a fitted effect of over 35% in size. An outline of the steps: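 Wild-type CHO-K1 cells (1,500/well) treated with compound after 5 h plating; after 16 h at 37C, viability read as CellTiter-Fluor fluorescence following 1 h reagent incubation, in the same wells as the caspase read.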
(qHTS replaces the single test concentration by a dilution series.)

Assay [2] can be described thus: Caspase-3/7 induction in CHO-K1 cells by small molecules, qHTS assay (AID 1346980). Note: nearly all actives have a fitted effect of over 15% in size. An outline of the steps: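 Luminescent Caspase-Glo 3/7 read (30min, room temperature) quantified apoptosis induction. Cells were wild-type CHO-K1, treated with compound for 17hr at 37 C and 5% CO2.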
A short description of assay [3]: Caspase-3/7 induction in HepG2 cells by small molecules, qHTS cell viability counter screen (AID 1346981). Note: nearly all actives have a fitted effect of over 30% in size. In outline:
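CellTiter-Fluor fluorescence measured viability in the same wells used for Caspase-Glo 3/7. HepG2 (wild type) at 2,000 cells/well were pre-incubated 5 hr, dosed, and given reagent at 16 hr, with 1 hr further at 37C.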

Assay [4] concerns the target Nuclear receptor subfamily 1 group I member 2 (Homo sapiens) (UniProt O75469). Put plainly: Human pregnane X receptor (PXR) small molecule agonists, qHTS assay (AID 1346982). Note: nearly all actives have a fitted effect of over 35% in size. An outline of the steps: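 Agonist mode: luminescence from ONE-Glo after 24 h compound exposure at 37C in HepG2 cells carrying hPXR-responsive CYP3A4 luciferase, plated in charcoal-stripped serum medium 5 h beforehand.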

For assay [5], the target named is Cytochrome P450 2C9 (Homo sapiens) (UniProt P11712). Put plainly: Cytochrome P450 Family 2 Subfamily C Member 9 (CYP2C9) small molecule antagonists: luciferase reporter qHTS assay (AID 1671198). Note: nearly all actives have a fitted effect of over 50% in size. An outline of the steps:
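Enzyme-substrate mix preincubated with compound 10 min at room temperature; reaction started with NADPH regeneration solution, 1 h 37C. Luminescent luciferin product read after 20 min detection reagent.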

In assay [6] the target is Voltage-gated inwardly rectifying potassium channel KCNH2 (Homo sapiens) (UniProt Q12809). Put plainly: Human Ether-a-go-go-Related Gene (hERG) channel small molecule antagonists: fluorescence cell-based qHTS assay (AID 1671200). Note: nearly all actives have a fitted effect of over 50% in size. An outline of the steps: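 hERG-U2OS cells plated overnight at 37 C, loaded with FluxOR II dye 1 h at RT in dark; after 10 min, thallium stimulus added. Fluorescence (480/540 nm) read kinetically for 2 min at 1 s intervals.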

Assay [7] deals with Cytochrome P450 3A4 (Homo sapiens) (UniProt P08684). Put plainly: Cytochrome P450 Family 3 Subfamily A Member 4 (CYP3A4) small molecule antagonists: luciferase reporter qHTS assay (AID 1671201). Note: nearly all actives have a fitted effect of over 50% in size. An outline of the steps: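 P450-Glo CYP3A4 luminescent assay: compounds preincubated 10 min at room temperature with enzyme and proluciferin substrate, NADPH regeneration added, 1 h room-temperature reaction, stopped with luciferin detection reagent; luminescence read after 20 min. Ketoconazole positive control.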
A general note: Reporter assays use an easily measured gene product as a stand-in for the process of interest.

The target in assay [8] is Cytochrome P450 2C19 (Homo sapiens) (UniProt P33261). Put plainly: Cytochrome P450 Family 2 Subfamily C Member 19 (CYP2C19) small molecule antagonists: luciferase reporter qHTS assay (AID 1671197). Note: nearly all actives have a fitted effect of over 65% in size. In outline:
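P450-Glo CYP2C19 system: enzyme-substrate mix with compound 10 min at room temperature, then NADPH regeneration solution, 1 h at 37C. Proluciferin-to-luciferin conversion detected by luminescence after 20 min with detection reagent; ketoconazole as positive control.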

The target in assay [9] is Cytochrome P450 1A2 (Homo sapiens) (UniProt P05177). Put plainly: Cytochrome P450 Family 1 Subfamily A Member 2 (CYP1A2) small molecule antagonists: luciferase reporter qHTS assay (AID 1671199). Note: nearly all actives have a fitted effect of over 50% in size. An outline of the steps: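 Luminescence from luciferin formed by CYP1A2 from a proluciferin substrate, read 20 min after detection reagent. Compound was pre-incubated 10 min with enzyme-substrate, and reaction started with NADPH regeneration solution for 1 h at room temperature; furafylline control.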

Assay [10] concerns the target Cytochrome P450 2D6 (Homo sapiens) (UniProt P10635). Put plainly: Cytochrome P450 Family 2 Subfamily D Member 6 (CYP2D6) small molecule antagonists: luciferase reporter qHTS assay (AID 1671196). Note: nearly all actives have a fitted effect of over 50% in size. An outline of the steps: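 CYP2D6 activity was followed as luminescence from its luciferin product after a 1 h NADPH-driven reaction at room temperature. Enzyme-substrate mix and compound were pre-incubated for 10 min, and the signal was read 20 min after adding detection reagent.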

Assay [11] deals with Nuclear receptor subfamily 1 group I member 2 (Homo sapiens) (UniProt O75469). Put plainly: CYP3A4 induction through human pregnane X receptor (PXR) by small molecules, qHTS assay (AID 1346984). Note: nearly all actives have a fitted effect of over 40% in size. An outline of the steps:
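Read-out is luminescence after One-Glo addition, following a 3 hr, 37C incubation with Luciferin-IPA CYP3A4 substrate (3uM final). Before that, compounds were on DPX-2 cells (HepG2 co-transfected with PXR element plus CYP3A4-promoter luciferase) for 24 hr at 37C.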

Assay [12] has the same target. Put plainly: Human pregnane X receptor (PXR) activation by small molecules, qHTS assay (AID 1346985). Note: nearly all actives have a fitted effect of over 40% in size. An outline of the steps:
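DPX-2 cells (HepG2 co-transfected with a PXR response element and a CYP3A4-promoter luciferase construct) were seeded at 2,000 per well, rested 5 hr at 37C, then exposed to DMSO-dissolved compounds for 24 hr. Activation was read as luciferase luminescence.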
Potency is the fitted concentration of half-maximal effect.

Chain of Cytochrome P450 2D6 (Homo sapiens) (P10635 whole entry, looked up): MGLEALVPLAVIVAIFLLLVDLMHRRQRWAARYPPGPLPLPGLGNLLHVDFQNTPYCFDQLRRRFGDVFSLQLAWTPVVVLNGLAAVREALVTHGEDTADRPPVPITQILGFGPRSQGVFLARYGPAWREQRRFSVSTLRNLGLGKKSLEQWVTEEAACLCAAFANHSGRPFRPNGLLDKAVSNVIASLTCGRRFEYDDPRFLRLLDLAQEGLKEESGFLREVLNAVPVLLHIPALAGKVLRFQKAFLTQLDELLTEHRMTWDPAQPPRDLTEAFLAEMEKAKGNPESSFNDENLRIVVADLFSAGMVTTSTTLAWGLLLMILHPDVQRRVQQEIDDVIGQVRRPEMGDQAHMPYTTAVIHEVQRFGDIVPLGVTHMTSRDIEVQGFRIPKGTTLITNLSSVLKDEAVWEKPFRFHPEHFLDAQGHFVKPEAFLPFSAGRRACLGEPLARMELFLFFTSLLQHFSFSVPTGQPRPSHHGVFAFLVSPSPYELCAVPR
Chain of Cytochrome P450 3A4 (Homo sapiens) (P08684 whole entry, looked up): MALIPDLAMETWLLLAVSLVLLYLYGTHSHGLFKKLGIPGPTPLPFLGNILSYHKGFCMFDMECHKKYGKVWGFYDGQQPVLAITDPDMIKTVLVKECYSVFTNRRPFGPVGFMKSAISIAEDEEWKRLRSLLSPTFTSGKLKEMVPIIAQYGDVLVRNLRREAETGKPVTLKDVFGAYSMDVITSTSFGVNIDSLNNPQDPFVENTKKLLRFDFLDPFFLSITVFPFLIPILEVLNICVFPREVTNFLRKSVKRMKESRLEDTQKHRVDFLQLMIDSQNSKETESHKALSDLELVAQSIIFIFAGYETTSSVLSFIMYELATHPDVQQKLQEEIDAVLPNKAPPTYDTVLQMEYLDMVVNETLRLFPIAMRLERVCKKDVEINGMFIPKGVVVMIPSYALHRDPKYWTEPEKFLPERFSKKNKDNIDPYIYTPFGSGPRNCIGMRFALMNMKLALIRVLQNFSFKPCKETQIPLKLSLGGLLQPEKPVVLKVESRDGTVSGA
Chain of Cytochrome P450 1A2 (Homo sapiens) (P05177 whole entry, looked up): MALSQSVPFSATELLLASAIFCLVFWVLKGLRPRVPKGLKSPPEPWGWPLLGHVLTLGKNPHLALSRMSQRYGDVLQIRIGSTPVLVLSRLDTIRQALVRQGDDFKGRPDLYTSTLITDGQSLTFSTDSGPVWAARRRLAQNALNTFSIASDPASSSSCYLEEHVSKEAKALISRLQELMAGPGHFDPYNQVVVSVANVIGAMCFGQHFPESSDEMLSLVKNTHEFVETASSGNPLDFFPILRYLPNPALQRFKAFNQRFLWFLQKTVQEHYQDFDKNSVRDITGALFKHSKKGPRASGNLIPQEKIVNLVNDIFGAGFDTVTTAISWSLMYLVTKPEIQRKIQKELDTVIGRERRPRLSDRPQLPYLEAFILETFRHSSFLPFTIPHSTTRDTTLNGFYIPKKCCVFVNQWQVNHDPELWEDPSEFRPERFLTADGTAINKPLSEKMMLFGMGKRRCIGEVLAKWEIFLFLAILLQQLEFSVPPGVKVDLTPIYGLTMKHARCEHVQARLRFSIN
Chain of Cytochrome P450 2C19 (Homo sapiens) (P33261 whole entry, looked up): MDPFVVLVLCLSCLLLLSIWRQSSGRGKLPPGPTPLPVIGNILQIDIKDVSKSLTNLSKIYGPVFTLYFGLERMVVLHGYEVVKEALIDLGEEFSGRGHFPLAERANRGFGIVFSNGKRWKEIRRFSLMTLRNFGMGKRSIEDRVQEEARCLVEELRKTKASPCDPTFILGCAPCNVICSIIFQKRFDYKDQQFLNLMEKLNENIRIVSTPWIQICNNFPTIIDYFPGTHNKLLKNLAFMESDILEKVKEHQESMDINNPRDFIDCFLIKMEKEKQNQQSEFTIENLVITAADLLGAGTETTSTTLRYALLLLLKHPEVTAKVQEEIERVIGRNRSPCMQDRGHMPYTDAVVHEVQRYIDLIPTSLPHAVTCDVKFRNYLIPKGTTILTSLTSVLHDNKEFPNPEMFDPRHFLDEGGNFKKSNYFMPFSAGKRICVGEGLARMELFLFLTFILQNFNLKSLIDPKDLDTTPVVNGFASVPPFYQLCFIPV
Chain of Voltage-gated inwardly rectifying potassium channel KCNH2 (Homo sapiens) (Q12809 whole entry, looked up): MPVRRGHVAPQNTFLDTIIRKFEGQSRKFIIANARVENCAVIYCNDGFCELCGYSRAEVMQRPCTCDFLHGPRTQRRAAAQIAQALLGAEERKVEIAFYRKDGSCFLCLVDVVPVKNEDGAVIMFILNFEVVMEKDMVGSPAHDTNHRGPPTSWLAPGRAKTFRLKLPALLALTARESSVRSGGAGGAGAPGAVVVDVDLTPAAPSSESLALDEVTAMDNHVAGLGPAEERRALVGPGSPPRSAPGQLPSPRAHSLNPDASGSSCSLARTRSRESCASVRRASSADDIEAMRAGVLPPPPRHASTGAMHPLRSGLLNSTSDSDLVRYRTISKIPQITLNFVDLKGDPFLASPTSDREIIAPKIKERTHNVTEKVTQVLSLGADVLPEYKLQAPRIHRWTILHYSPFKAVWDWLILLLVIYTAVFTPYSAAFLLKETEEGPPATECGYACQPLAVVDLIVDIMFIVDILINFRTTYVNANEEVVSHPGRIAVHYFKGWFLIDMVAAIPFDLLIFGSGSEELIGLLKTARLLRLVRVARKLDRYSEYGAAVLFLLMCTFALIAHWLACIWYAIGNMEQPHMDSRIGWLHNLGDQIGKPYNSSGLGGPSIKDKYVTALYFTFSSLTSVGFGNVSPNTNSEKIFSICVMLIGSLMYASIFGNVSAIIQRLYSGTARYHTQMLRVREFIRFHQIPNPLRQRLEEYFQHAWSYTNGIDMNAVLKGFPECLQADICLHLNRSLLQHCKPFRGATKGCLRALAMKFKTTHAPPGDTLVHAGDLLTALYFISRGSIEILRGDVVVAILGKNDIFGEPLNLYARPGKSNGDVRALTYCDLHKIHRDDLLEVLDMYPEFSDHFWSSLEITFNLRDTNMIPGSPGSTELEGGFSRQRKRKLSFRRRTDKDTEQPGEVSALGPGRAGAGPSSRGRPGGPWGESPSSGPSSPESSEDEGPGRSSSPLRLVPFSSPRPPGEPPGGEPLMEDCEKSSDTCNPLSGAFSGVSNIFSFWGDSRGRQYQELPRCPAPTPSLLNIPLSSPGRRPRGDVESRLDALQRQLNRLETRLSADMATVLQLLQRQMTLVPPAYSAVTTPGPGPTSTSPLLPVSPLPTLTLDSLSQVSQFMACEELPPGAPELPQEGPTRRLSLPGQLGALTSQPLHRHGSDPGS
Chain of Nuclear receptor subfamily 1 group I member 2 (Homo sapiens) (O75469 whole entry, looked up): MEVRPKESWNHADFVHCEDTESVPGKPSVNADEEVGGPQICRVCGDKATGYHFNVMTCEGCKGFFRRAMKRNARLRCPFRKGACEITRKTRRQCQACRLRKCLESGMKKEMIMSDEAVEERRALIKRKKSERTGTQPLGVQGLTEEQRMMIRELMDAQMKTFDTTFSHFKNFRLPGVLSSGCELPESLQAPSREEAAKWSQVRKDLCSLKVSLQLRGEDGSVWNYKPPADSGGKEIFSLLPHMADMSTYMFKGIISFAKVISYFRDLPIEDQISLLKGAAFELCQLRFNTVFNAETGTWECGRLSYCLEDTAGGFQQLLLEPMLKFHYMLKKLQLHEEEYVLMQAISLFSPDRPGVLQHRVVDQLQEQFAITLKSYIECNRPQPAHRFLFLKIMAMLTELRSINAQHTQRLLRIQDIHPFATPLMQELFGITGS
Chain of Cytochrome P450 2C9 (Homo sapiens) (P11712 whole entry, looked up): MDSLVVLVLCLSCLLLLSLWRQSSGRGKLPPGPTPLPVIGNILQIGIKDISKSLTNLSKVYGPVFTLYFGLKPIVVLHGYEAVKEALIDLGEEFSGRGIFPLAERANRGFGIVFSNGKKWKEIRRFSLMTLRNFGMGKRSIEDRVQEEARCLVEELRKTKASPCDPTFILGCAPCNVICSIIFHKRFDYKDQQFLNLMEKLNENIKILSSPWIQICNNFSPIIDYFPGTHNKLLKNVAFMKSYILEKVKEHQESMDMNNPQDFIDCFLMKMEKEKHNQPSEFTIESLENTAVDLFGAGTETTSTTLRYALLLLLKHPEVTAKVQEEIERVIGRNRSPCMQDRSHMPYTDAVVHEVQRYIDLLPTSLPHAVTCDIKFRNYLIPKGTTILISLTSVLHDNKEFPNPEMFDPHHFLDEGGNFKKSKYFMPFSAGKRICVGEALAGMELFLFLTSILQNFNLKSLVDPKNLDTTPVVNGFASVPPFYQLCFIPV

With `c1cc(OCC2CO2)cc(OCC2CO2)c1` (stereo unspecified), the Potency in assay [1] is 60.6 µM (active); in assay [3] it was 60.6 µM (active); in [4] it was 21.5 µM (active); in [5], 39.6 µM (active); in assay [7] it was 35.3 µM (active). Further, the Potency result in [2] and in assay [6] was “inactive” each time.

As for `CCN(CC)c1cccc(C)c1`, the Potency entry in [1], in assay [2], in [3], in [4], in assay [8] and in [5] was “inactive” each time. Besides, the Potency entry in assay [9], in assay [6] and in [7] was “inactive” throughout.

Consider `O=C1NCCN1CCN1CCC(c2cn(-c3ccc(F)cc3)c3ccc(Cl)cc23)CC1`, for which the Potency in assay [1] was 26.6 µM (active); in [2] it was 26.6 µM (active); in [3], 29.8 µM (active); in [10] it was 4.36 µM (active). The Potency entry in [8], in assay [5] and in assay [9] was “inactive” in each case.

Turning to `C/C=C/C(=O)C1=C(C)CCCC1(C)C`, the Potency entry in [1], in assay [2], in assay [3], in [10], in [5] and in assay [9] was “inactive” in each case. Moreover, in [6], the Potency result is “inactive”. For the same molecule, in assay [8], the Potency was 79.6 µM (active).

With `CN(C)c1ccc(N=NS(=O)(=O)O)cc1`, the Potency in assay [1] is 33.8 µM (active); in [3] it was 25 µM (active); in [10], 7.94 µM (active); in assay [8] it was 0.421 µM (active); in [5], 5.09 µM (active); in assay [9], 9.45 µM (active). The Potency entry in assay [2] and in assay [6] was “inactive” throughout.

Regarding `O=Cc1ccc(F)cc1`, the Potency entry in assay [1], in assay [2], in [3], in [8], in [5] and in assay [9] was “inactive” in each case. In assay [6], the Potency entry is “inactive”. Further, the Potency in assay [10] was 35.6 µM (active).

Consider `CCCCCCCCCC(=O)N(C)C`, for which the Potency entry in assay [1], in [2], in [3], in assay [10] and in assay [6] was “inactive” each time. For the same molecule, the Potency is 36.1 µM (active) in assay [8], 40.5 µM (active) in assay [5] and 36.1 µM (active) in assay [9].

On to `CSc1ccc2c(c1)N(CCC1CCCCN1C)c1ccccc1S2` (stereo unspecified), for which the Potency in assay [1] was 15.3 µM (active) and 29.8 µM (active); in assay [2] it was 19.3 µM (active); in assay [3], 60.9 µM (active) and 29.8 µM (active); in [4], 9.65 µM (active) and 5.96 µM (active); in assay [8] it was 17.8 µM (active) and 21.9 µM (active); in assay [5], 70.7 µM (active). Further, the Potency in assay [9] is 28.1 µM (active) and 15.5 µM (active). For the same molecule, the Potency entry in assay [7] is “inactive”.

For `COC(=O)CC#N`, the Potency entry in assay [1], in assay [2], in assay [3], in assay [4], in [5] and in assay [6] was “inactive” each time. In assay [7], the Potency result was “inactive”.

Turning to `CCC(C)C(=O)OC` (stereo unspecified), the Potency entry in assay [1], in assay [2], in assay [3], in assay [10], in assay [8] and in assay [5] was “inactive” throughout. Besides, the Potency entry in assay [9], in [6] and in [7] was “inactive” throughout.

As to `CC(C)CCOCCC(C)C`, the Potency entry in assay [1], in assay [2], in assay [3], in [4], in assay [5] and in assay [9] was “inactive” throughout. The Potency result in [6] and in assay [7] was “inactive” throughout.

As to `O=C(O)CC(=O)O`, the Potency result in [1], in assay [2], in [3], in assay [8], in assay [5] and in [6] was “inactive” throughout. Moreover, the Potency was 71.2 µM (active) in [10] and 63.4 µM (active) in [9].

On to `CCCCCCCOC(=O)c1ccc(O)cc1`, for which the Potency in assay [1] was 61.2 µM (active) and 61.1 µM (active); in assay [10], 71 µM (active); in assay [8], 7.1 µM (active) and 20 µM (active); in assay [5], 35.6 µM (active) and 39.9 µM (active); in assay [9], 5.64 µM (active) and 20 µM (active). Further, the Potency entry in assay [2] and in [3] was “inactive” each time.

As to `Cn1cccc1`, the Potency result in [1], in assay [2], in assay [3], in assay [4], in [8] and in [5] was “inactive” throughout. Further, the Potency result in [9], in assay [6] and in assay [7] was “inactive” throughout.

Consider `CC1CCCNC1` (stereo unspecified), for which the Potency entry in [1], in [2], in [3], in assay [8], in assay [5] and in [9] was “inactive” throughout. The Potency result in assay [6] and in [7] was “inactive” each time. The Potency in assay [10] was 39.1 µM (active).

In the case of `CN(Cc1cc(Br)cc(Br)c1N)C1CCCCC1`, the Potency entry in [1], in assay [2], in [3] and in assay [7] was “inactive” in each case. The Potency in assay [11] is 14.1 µM (active); in [12], 8.91 µM (active); in assay [10] it was 0.0078 µM (active); in [8], 4.36 µM (active); in assay [9], 32.3 µM (active); in [6], 10.7 µM (active).

Consider `NC(=O)C(=O)N/N=C/c1ccc([N+](=O)[O-])o1`, for which the Potency in assay [1] was 23.7 µM (active). In addition, the Potency entry in assay [2], in assay [3], in [11], in assay [12], in assay [10] and in assay [8] was “inactive” each time. The Potency result in [9], in [6] and in assay [7] was “inactive” in each case.

`CCOC(=O)CN`: the Potency entry in assay [1], in assay [2], in assay [3], in [4], in assay [8] and in assay [5] was “inactive” each time. Further, the Potency result in [9], in assay [6] and in assay [7] was “inactive” in each case.

Turning to `Brc1ccccn1`, the Potency entry in [1], in [2], in assay [3], in assay [10], in assay [8] and in assay [5] was “inactive” throughout. The Potency entry in assay [9], in assay [6] and in assay [7] was “inactive” throughout.

As for `CCC(C)c1ccccc1` (stereo unspecified), the Potency entry in [1], in [2], in assay [3], in [10], in assay [8] and in assay [5] was “inactive” throughout. For the same molecule, the Potency entry in [9] and in [6] was “inactive” each time.
